High-throughput results (PubChem BioAssay)
RE007 growth inh – qHTS Assay for Inhibitors of the HIV-1 protein Vpr; S. pombe RE007 Vpr strain, BacTiter-Glo ATP luminescence, 24 h; Potency, µM (doses to about 92.2 µM), for the others: at the top dose activity change, negative = less growth, actives largely listed as inhibitors; 360,000 compounds, 0.21% hits; AID 651644, 2012; active means well fitted falling curve with a large enough effect; inconclusive means small, poorly fitted or top-dose-only effect; inactive means no such curve, though single readings can be large or run the other way; further: nearly all actives have a fitted effect of over 50% in size
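Fission yeast RE007 carrying one integrated HIV-1 vpr copy, seeded at OD 0.01 in PMG+AL medium with 23 nL pinned compound. Grown 24 h at 30 degrees; viability read by BacTiter-Glo luminescence after 5 min.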
AMA1 RON2 block – qHTS for Inhibitors of AMA1-RON; Towards Development of Antimalarial Drug Lead: Primary Screen. 360,000 compounds, 0.2% hits. AID 720542, 2013. Potency, µM (highest dose often 58.2 µM), without a hit: top-dose activity change, negative = inhibition, usual class: inhibitors. AlphaScreen AMA1-biotinylated RON2 peptide binding. Plasmodium falciparum AMA1 (3D7) - RON2 peptide interaction;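 further: 0% = vehicle wells and -100% = peptide control; nearly all actives have a fitted effect of over 45% in size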
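AMA1 (3D7) with his tag at 25 nM final met compounds first, then biotinylated RON2 peptide at 25 nM; detection used donor plus acceptor beads, 10 µg/mL apiece, read by AlphaScreen after 30 min at room temperature.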
TbPYK inhibitor – qHTS of Trypanosoma Brucei Inhibitors | pyruvate kinase (Trypanosoma brucei), Q57TT1 | TbPYK enzyme, Kinase-Glo Plus ATP luminescence, 45 min | Potency, µM (highest dose often 76.8 µM), inactives show top-dose activity, negative = inhibition, hits mostly inhibitors | 410,000 compounds, 0.12% hits; further: nearly all actives have a fitted effect of over 50% in size
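Quantitative HTS: titrated library compounds versus trypanosomal pyruvate kinase in TEA buffer (pH 7.2) containing KCl, MgCl2, BSA and Tween-20. Reactions were initiated with ADP, 130 uM final. Kinase-Glo Plus luminescence was read after 45 min at RT.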
LmPK inhibitor – qHTS Assay for Inhibitors of Leishmania Mexicana Pyruvate Kinase (LmPK). Q27686. purified LmPK, Kinase-Glo ATP luminescence, 1 h. Potency, µM (top dose mostly 57.5 µM), for the others: at the top dose activity change, negative = inhibition, most hits filed as inhibitors. 290,000 compounds, 0.37% hits
Target sequence (Q27686 whole entry, looked up): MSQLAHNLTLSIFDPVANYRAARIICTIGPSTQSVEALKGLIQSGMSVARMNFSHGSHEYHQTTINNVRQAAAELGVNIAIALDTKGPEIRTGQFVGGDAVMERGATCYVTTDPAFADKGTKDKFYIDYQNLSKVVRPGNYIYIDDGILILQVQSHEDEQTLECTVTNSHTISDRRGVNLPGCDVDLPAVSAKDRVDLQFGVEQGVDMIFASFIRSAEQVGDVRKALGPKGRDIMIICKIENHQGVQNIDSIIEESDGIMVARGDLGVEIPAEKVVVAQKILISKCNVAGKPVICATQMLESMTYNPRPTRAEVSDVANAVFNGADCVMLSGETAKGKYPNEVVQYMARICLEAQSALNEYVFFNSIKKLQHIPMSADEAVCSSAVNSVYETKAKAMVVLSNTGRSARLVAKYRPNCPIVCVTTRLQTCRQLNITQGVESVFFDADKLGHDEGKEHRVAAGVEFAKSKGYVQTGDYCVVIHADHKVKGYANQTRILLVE
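Screened at intermediate enzyme activity to detect both inhibitors and activators: LmPK at 0.1 nM, with a 0.5 nM enzyme column as activation reference. PEP 0.5 mM, ADP 0.1 mM; ATP detected by luminescence after 1 h.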
Sm TGR inh – qHTS Assay for the Inhibitors of Schistosoma Mansoni Peroxiredoxins | purified TGR, DTNB reduction, TNB absorbance 405 nm | AID 485364, 2010 | Potency, µM (titrated, usually from 114 µM), for the others: top-dose activity change, negative = inhibition, actives largely listed as inhibitors | 360,000 compounds, 3% hits | Schistosoma mansoni thioredoxin glutathione reductase (TGR), Q962Y6; further: nearly all actives have a fitted effect of over 60% in size
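First, TGR (20 nM dispensed) and NADPH were mixed with compound. Second, a 15 min room-temperature incubation followed. Third, further NADPH and then DTNB were added to start the reaction. Finally, TNB absorbance was monitored kinetically.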
Active calls of the source: *; u = inconclusive; x = no result given; [ ] = another dose, or the depositor's remark. Sampled rows, rich in hits. Any-hit rate of the full collection: about 3.2%. Unless noted, the call rests on the fitted dose curve; in most records, active means well fitted curve in the direction sought with a large enough effect; inconclusive means small, poorly fitted or top-dose-only effect, or another doubt; inactive means no such curve, though single readings can be large; an effect the other way counts as inactive or inconclusive. Unless noted, on the % scale 0 is the no-effect control and ±100 the full control effect; potency means the concentration at half of the fitted maximal effect.

SMILES	RE007 growth inh	AMA1 RON2 block	TbPYK inhibitor	LmPK inhibitor	Sm TGR inh
CN(CC(=O)Nc1cccc(F)c1)C(=O)c1cc(-c2ccco2)nc2ccccc12	0%	u	-11%	x	7.9µM*
CN(c1ccccc1)S(=O)(=O)c1cccc(C(=O)OCC(=O)NCc2ccco2)c1	14%	10%	1%	-2%	56µM*
CC(=O)N(C1=C(N2CCOCC2)C(=O)c2ccccc2C1=O)c1ccc(C(=O)O)cc1	-29%	0%	-9%	-21%	2.8µM*
COc1ccc(Nc2nnc(-c3ccc(C)c(S(=O)(=O)N4CCOCC4)c3)c3ccccc23)cc1	x	x	-1%	x	4%
Cc1ccc(OC(=O)C(F)(F)F)c2c1NCCC2	8%	1%	0%	-5%	32µM*
COc1ccc2nc(Nc3ccccc3OC)sc2c1	u	5%	2%	18µM*	6%
Cc1ccc(CNC(=O)C2CC3Cn4c(nc5cc(Cl)c(Cl)cc54)C3N2C)o1 (centres undefined)	2%	-4%	-16%	3%	45µM*
Cc1nn2c(=O)cc(COC(=O)c3ccc(NC(=O)c4cccs4)cc3)nc2s1	x	x	-2%	x	-2%
CCc1ccc(S(=O)(=O)c2nnn3c2nc(NCc2cccc(OC)c2)c2cc(Cl)ccc23)cc1	x	x	0%	x	3%
COC(=O)c1cc2occc2n1Cc1ccc(F)cc1Cl	x	x	-5%	x	0%
CC(CNC(=O)c1ccc(CSc2nc3ccncc3n2Cc2cccc(F)c2)cc1)c1ccccc1 (centres undefined)	x	x	3%	x	15%
Cc1ccc(CN2CCC(CO)(CC3CCCCO3)CC2)o1 (centres undefined)	-10%	-3%	-1%	7%	45µM*
O=C1OC(c2ccccc2)=C/C1=C/N1CCOCC1	u	-10%	-11%	5%	40µM*
CCOc1ccc(C(c2c(O)cc(C)n(CCOC)c2=O)N2CCC(C)CC2)cc1 (centres undefined)	x	x	3%	x	20µM*
CCC(=NCc1ccco1)c1c(O)n(-c2ccc(Cl)cc2)c(=O)[nH]c1=O	6%	-2%	-1%	11%	40µM*
COc1ccccc1CNC(=O)C1CCN(S(=O)(=O)c2c(C)noc2/C=C/c2c(C)cc(C)cc2C)CC1	x	x	-1%	x	2%
Cc1cccc(N2CCN(C(=O)c3cc4ccc5cccnc5c4[nH]3)CC2C)c1 (centres undefined)	x	x	0%	x	-12%
O=C1SC(c2ccccc2)=C/C1=C\N1CCCCC1	0%	-25%	0%	-1%	0%
CCc1cccc(C)c1NC(=O)CN1CCCN(Cc2ccccc2Cl)S1(=O)=O	x	x	0%[15.4 µM]	x	-1%
Cc1ccccc1-c1noc(-c2ccc(N3CCN(C)CC3)c([N+](=O)[O-])c2)n1	x	x	-3%	x	0%
COc1ccc(NC(=S)Nc2cccc(S(=O)(=O)N3CCCCC3)c2)cc1	3%	32%	-5%	3%	35µM*
CCc1cc2c(=O)n(Cc3ccco3)c(SCC(=O)NC3CCS(=O)(=O)C3)nc2s1 (centres undefined)	-5%	-11%	-7%	-15%	16µM*
COc1ccc(C(=O)c2ccc([N+](=O)[O-])cc2Cl)cc1	u	u	-2%	1%	13µM*
Cc1ccc(-n2ccn(CC(=O)c3ccc(F)cc3)c(=O)c2=O)cc1C	x	x	6%	x	-23%
COc1ccc(N(C(=O)c2ccc(OC)c(OC)c2)S(=O)(=O)c2ccc(Cl)cc2)cc1	x	x	0%	x	-11%
CCOc1ccc(NC(=O)Cn2nc(Cc3cccnc3)c3ccccc3c2=O)cc1	x	x	0%	x	9%
Fc1ccccc1/C=C/c1ccc2ccccc2n1	u	39%	u	13µM*	-13%
NC(=S)Cc1nc2n(n1)Cc1ccccc1-2	2%	61%	-4%	-2%	2%
Cc1ccc(C(=O)Nc2ccc3c(c2)OCCO3)cc1	79%	7%	-10%	-20%	9%
CN(Cc1ccc(N(C)C)cc1)C(=O)c1cc2ccccc2o1	0%	14µM*	-4%	0%	-12%
